Test results: PubChem BioAssay
Activity calls are given as the source filed them.

Test: small-molecule binders of probe aLefty1, primary screen, biochemical, small-molecule microarray, 635/667 nm fluorescence (AID 1153);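 note: score merges spot fluorescence with signal-to-noise ratio from the scanned slide images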
Conditions: higher = more signal

Row | Compound | composite z-score
1 | O=C1C2C=CC(C(O)C(c3ccccc3)c3ccccc3)N(Nc3ccccc3)C2C(=O)N1c1ccccc1 (configuration not stated) | 0.591
2 | CC(C)CNC(=O)[C@@]1(C)c2ccccc2C(=O)N(Cc2cc(F)cc(C(F)(F)F)c2)[C@H]1c1ccc(CO)cc1 | 0.163
3 | Cc1c(NC(=O)/C(C#N)=C/c2ccc(Cl)cc2)c(=O)n(-c2ccccc2)n1C | 0.0042
4 | CN1C(=O)[C@]2(CCS(=O)(=O)c3ccccc3)N=C(c3ccc(OCCCO)cc3)O[C@@H]2c2ccccc21 | 0.18
5 | COc1cccc(C[C@H]2C[C@@H](CO[Si](C(C)C)(C(C)C)C(C)C)N3C(=O)[C@@]4(C(C)=O)O[C@@]23[C@@H]2C(=O)N(C)C(=O)[C@@H]24)c1 | -0.0061
6 | CC(=O)n1cc(C(O)C2C=CC3C(=O)N(c4ccccc4)C(=O)C3N2Nc2ccccc2F)c2ccccc21 (configuration not stated) | -0.147
7 | CC=CC(O)C1C=CC2C(=O)N(C)C(=O)C2N1NC(=O)OC(C)(C)C (configuration not stated) | 0.277

Test: PSAC antagonists in infected red cells, primary screen, cell-based, P. falciparum Indochina, OD700, 1 h (AID 1154)
Conditions: P. falciparum Indochina infected RBC osmotic lysis, higher = more signal, called active from +8 up or from −8 down

Row | Compound | z-score
8 | CCCCC(=C=CC[C@@H](O)c1cccc(OCCO)c1)CCO | 6.54 (inactive)
9 | C=CCOC(=O)[C@@H]1[C@H]2C(=O)O[C@H](c3ccccc3)[C@H](c3ccccc3)N2[C@H](c2ccc(OCCOC(=O)[C@H]3C[C@H]4C(=O)NCC(=O)N4[C@H]3c3ccc(O)cc3)cc2)[C@@]12C(=O)Nc1ccc(I)cc12 | 8.8 (active)
10 | CN1C=C(C(=O)OCCS(C)(=O)=O)C(C(=O)OCCS(C)(=O)=O)=CC(CCCO)=CC1c1ccc(CN2CCCC2)cc1 (configuration not stated) | 1.39 (inactive)
11 | COCCOC(=O)N1C(=O)[C@@]2(c3cc(C#CC4(O)CCCCCC4)ccc31)[C@H](C(=O)N1CCc3cc(OC)c(OC)cc3C1)[C@H]1C(=O)O[C@H](c3ccccc3)[C@H](c3ccccc3)N1[C@@H]2c1ccc(O)cc1 | 1.31 (inactive)
12 | O=C1O[C@@H](c2ccccc2)[C@@H](c2ccccc2)N2[C@@H](c3ccc(OCCO)cc3)[C@]3(C(=O)Nc4ccc(C#CCCO)cc43)[C@@H](C(=O)Nc3nc4ccccc4s3)[C@H]12 | 1.01 (inactive)
13 | COCCCNC(=O)[C@@H]1c2ccccc2C(=O)N(C2CCCCC2)[C@H]1c1ccc(CO)cc1 | 0.794 (inactive)
14 | C=CC[C@]1(C(=O)NCc2ccccc2)COC(c2ccc(OCCCO)cc2)=N1 | 20.7 (active)
15 | CN(C)CCCNC(=O)[C@@]1(Cc2ccccc2I)c2ccccc2C(=O)N(Cc2ccccc2)[C@H]1c1ccc(CO)cc1 | 1.88 (inactive)
16 | COc1cccc(OC)c1C(=O)O[C@H]1[C@@H]2OC(=O)[C@H](Cc3cccc(Br)c3)C/C=C/C[C@@H](Cc3cccc(Br)c3)C(=O)O[C@H]2[C@@H](OC)O[C@@H]1CO | 3.18 (inactive)
17 | [N-]=[N+]=NCc1ccccc1C[C@]1(C(=O)NCc2ccccc2)N=C(c2ccc(OCCCO)cc2)O[C@H]1c1ccccc1CN=[N+]=[N-] | 18.7 (active)
18 | COCCOC(=O)N1C(=O)[C@@]2(c3cc(C#Cc4ccc(OC)cc4)ccc31)[C@H](c1ccc(OCCO)cc1)N1[C@H](c3ccccc3)[C@H](c3ccccc3)OC(=O)[C@H]1[C@@H]2C(=O)N1CCCCCCC1 | 2 (inactive)
19 | Cc1ccc(S[C@]2(C(=O)NC3CC3)CC(=O)N(Cc3cc(C(F)(F)F)cc(C(F)(F)F)c3)[C@@H]2c2ccc(CO)cc2I)cc1 | 5.58 (inactive)
20 | CC1(C)OC[C@@]23C=C(Br)[C@@H](C[C@H]12)[C@@]1(CO1)C3=O | -0.396 (inactive)
21 | CCOC(=O)C1=CC[C@@H](c2ccccc2)N(S(=O)(=O)c2ccc(C)cc2)[C@H]1C#N | 2.97 (inactive)
22 | COc1ccccc1CN1C(=O)c2ccccc2[C@](Cc2ccccc2I)(C(=O)NCCCN(C)C)[C@@H]1c1ccc(CO)cc1 | 2.8 (inactive)
23 | CCCC=C(CCC)[C@@H](NC(=O)c1ccco1)c1ccc(C(=O)OC)cc1 | -0.687 (inactive)
24 | CC(C)(C)OC(=O)CC[C@]1(C(N)=O)N=C(c2ccc(OCCCO)cc2)O[C@H]1c1ccccc1CN=[N+]=[N-] | 21.6 (active)
25 | COc1ccc(NN2C(C(O)c3cc(C(F)(F)F)cc(C(F)(F)F)c3)C=CC3C(=O)N(C4CCCCC4)C(=O)C32)cc1 (configuration not stated) | 1.62 (inactive)
26 | COc1ccc(CCNC(=O)[C@@]2(C)c3ccccc3C(=O)N(Cc3cc(C(F)(F)F)cc(C(F)(F)F)c3)[C@H]2c2ccc(CO)cc2)cc1 | 8.19 (active)
27 | CC(C)C(=C=CC[C@@H](O)c1ccc(OCCO)cc1)CCO | 2.86 (inactive)
